Experimental findings from PMC8384837, “Expanding the binding specificity for RNA recognition by a PUF domain” are described below.

Numbering of substitutions follows the chain as printed.

Holding throughout (assay): yeast three-hybrid, YBZ-1, SC-Leu-His + 0.5 mM 3-AT, 4 days
What all share (conditions): tags: N-Gal4 AD-HA kept; label: inside an RPR1-promoter hybrid RNA with tandem MS2 sites; ssRNA

One assay deals with PUM1 PUF domain R4-CCG (Homo sapiens, UniProt Q14671 828-1176, N971C;H972C;Q975G). Summed up: (§1)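 Each repeat of the Pumilio-1 PUF domain was randomized at its three base-contacting residues, and these libraries were co-expressed from a centromeric plasmid with matching RNA elements in strain YBZ-1. After four days on SC-Leu (input) or SC-Leu-His + 0.5 mM 3-AT (selection), the repeat regions were PCR-amplified and Illumina-sequenced. The interaction score compares variant frequency between input and selection as a log change, computed in log2 with a pseudocount of 1 for absent variants.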

In the next assay the target is PUM1 PUF domain R4-SRR (Homo sapiens, UniProt Q14671 828-1176, N971S;H972R;Q975R). The essentials:
as §1

Another assay deals with PUM1 PUF domain R7-RAS (Homo sapiens, UniProt Q14671 828-1176, S1079R;N1080A;E1083S). Summed up: as §1
Another assay deals with PUM1 PUF domain R7-GVD (Homo sapiens, UniProt Q14671 828-1176, S1079G;N1080V;E1083D). Summed up: as §1
A further assay concerns the target PUM1 PUF domain R1-FAR (Homo sapiens, UniProt Q14671 828-1176, S863F;R864A;Q867R). Summed up: as §1
The next assay addresses PUM1 PUF domain R1-GMR (Homo sapiens, UniProt Q14671 828-1176, S863G;R864M;Q867R). Summed up:
as §1

Another assay deals with PUM1 PUF domain R1-KKR (Homo sapiens, UniProt Q14671 828-1176, S863K;R864K;Q867R). The essentials:
as §1

In a further assay the target is PUM1 PUF domain R5-RLD (Homo sapiens, UniProt Q14671 828-1176, C1007R;R1008L;Q1011D). The essentials: as §1
The target of another assay is PUM1 PUF domain R5-RQV (Homo sapiens, UniProt Q14671 828-1176, C1007R;R1008Q;Q1011V). Summed up:
as §1

Another assay addresses PUM1 PUF domain R5-LNT (Homo sapiens, UniProt Q14671 828-1176, C1007L;R1008N;Q1011T). The essentials:
as §1

The target of another assay is PUM1 PUF domain R5-GVD (Homo sapiens, UniProt Q14671 828-1176, C1007G;R1008V;Q1011D). The essentials: as §1
Another assay addresses T1, PUM1 PUF domain R6-TYR (Homo sapiens, UniProt Q14671 828-1176, N1043T;Q1047R).
T1 sequence: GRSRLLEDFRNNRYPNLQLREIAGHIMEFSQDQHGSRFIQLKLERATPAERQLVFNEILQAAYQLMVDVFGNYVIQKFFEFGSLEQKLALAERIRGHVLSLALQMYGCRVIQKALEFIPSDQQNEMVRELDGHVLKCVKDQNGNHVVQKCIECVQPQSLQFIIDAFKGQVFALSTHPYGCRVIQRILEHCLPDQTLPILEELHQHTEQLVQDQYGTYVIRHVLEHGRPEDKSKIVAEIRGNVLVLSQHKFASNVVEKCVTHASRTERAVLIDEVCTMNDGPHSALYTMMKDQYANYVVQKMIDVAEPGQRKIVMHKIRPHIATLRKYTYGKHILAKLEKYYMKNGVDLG
The essentials:
as §1

The target in the next assay is T2, PUM1 PUF domain R6-QWG (Homo sapiens, UniProt Q14671 828-1176, N1043Q;Y1044W;Q1047G).
T2 sequence: T1 sequence with T216Q, Y217W, R220G
The essentials:
as §1

The next assay deals with PUM1 PUF domain R3-RPA (Homo sapiens, UniProt Q14671 828-1176, C935R;R936P;Q939A). Summed up:
as §1

Another assay has as its target PUM1 PUF domain R4-LGC (Homo sapiens, UniProt Q14671 828-1176, N971L;H972G;Q975C). The essentials:
as §1

In another assay the target is T3, PUM1 PUF domain R6-IWS (Homo sapiens, UniProt Q14671 828-1176, N1043I;Y1044W;Q1047S).
T3 sequence: T1 sequence with T216I, Y217W, R220S
Summed up:
as §1

A further assay has as its target PUM1 PUF domain R3-TSE (Homo sapiens, UniProt Q14671 828-1176, C935T;R936S;Q939E). Summed up:
as §1

Another assay addresses PUM1 PUF domain R8-SFQ (Homo sapiens, UniProt Q14671 828-1176, N1122S;Y1123F). Summed up:
as §1

A further assay concerns the target PUM1 PUF domain R2-EHL (Homo sapiens, UniProt Q14671 828-1176, N899E;Y900H;Q903L). The essentials: as §1
For a further assay, the target named is PUM1 PUF domain R2-RVN (Homo sapiens, UniProt Q14671 828-1176, N899R;Y900V;Q903N). Summed up:
as §1

As to “GGCUAGAACUAGUGGAUCCCCCGGCGCCCGGCGGCUCGAGCCCGGGUAAGUGUACAUAGUCUGCAUGCCGCCGGGCGCCAUGCCUGCAGGUCGACUCUAGAAAACAUG”, the binding signal in the assay with PUM1 PUF domain R4-CCG was 0.76 log2 enrichment (interaction score); in the assay with PUM1 PUF domain R4-SRR it was 4.09 log2 enrichment (interaction score).
On to “GGCUAGAACUAGUGGAUCCCCCGGCGCCCGGCGGCUCGAGCCCGGGUAAGUUUAAAUAGUCUGCAUGCCGCCGGGCGCCAUGCCUGCAGGUCGACUCUAGAAAACAUG”, for which the binding signal with PUM1 PUF domain R7-RAS is 2.46 log2 enrichment (interaction score); in the assay with PUM1 PUF domain R7-GVD, 2.75 log2 enrichment (interaction score).
Take “GGCUAGAACUAGUGGAUCCCCCGGCGCCCGGCGGCUCGAGCCCGGGUAAGUGUAAAUUGUCUGCAUGCCGCCGGGCGCCAUGCCUGCAGGUCGACUCUAGAAAACAUG”: the binding signal with PUM1 PUF domain R1-FAR is 4.18 log2 enrichment (interaction score); with PUM1 PUF domain R1-GMR, 1.96 log2 enrichment (interaction score); with PUM1 PUF domain R1-KKR, 7.39 log2 enrichment (interaction score).
For the sequence “GGCUAGAACUAGUGGAUCCCCCGGCGCCCGGCGGCUCGAGCCCGGGUAAGUGUUAAUAGUCUGCAUGCCGCCGGGCGCCAUGCCUGCAGGUCGACUCUAGAAAACAUG”, the binding signal was 0.72 log2 enrichment (interaction score) in the assay with PUM1 PUF domain R5-RLD, 4.22 log2 enrichment (interaction score) with PUM1 PUF domain R5-RQV and 4.04 log2 enrichment (interaction score) in the assay with PUM1 PUF domain R5-LNT.
Consider “GGCUAGAACUAGUGGAUCCCCCGGCGCCCGGCGGCUCGAGCCCGGGUAAGUGUGAAUAGUCUGCAUGCCGCCGGGCGCCAUGCCUGCAGGUCGACUCUAGAAAACAUG”, for which, in the assay with PUM1 PUF domain R5-GVD, the binding signal is 5.11 log2 enrichment (interaction score).
Consider “GGCUAGAACUAGUGGAUCCCCCGGCGCCCGGCGGCUCGAGCCCGGGUAAGUGCAAAUAGUCUGCAUGCCGCCGGGCGCCAUGCCUGCAGGUCGACUCUAGAAAACAUG”, for which the binding signal with PUM1 PUF domain R6-TYR is 5.11 log2 enrichment (interaction score).
As to “GGCUAGAACUAGUGGAUCCCCCGGCGCCCGGCGGCUCGAGCCCGGGUAAGUGAAAAUAGUCUGCAUGCCGCCGGGCGCCAUGCCUGCAGGUCGACUCUAGAAAACAUG”, in the assay with PUM1 PUF domain R6-QWG, the binding signal was 3.38 log2 enrichment (interaction score).
As to “GGCUAGAACUAGUGGAUCCCCCGGCGCCCGGCGGCUCGAGCCCGGGUAAGUGUCAAUAGUCUGCAUGCCGCCGGGCGCCAUGCCUGCAGGUCGACUCUAGAAAACAUG”, the results for the binding signal in the assay with PUM1 PUF domain R5-RLD and with PUM1 PUF domain R5-RQV were 2.78 log2 enrichment (interaction score) and 4.73 log2 enrichment (interaction score), respectively.
In the case of “GGCUAGAACUAGUGGAUCCCCCGGCGCCCGGCGGCUCGAGCCCGGGUAAGUGUAAUUAGUCUGCAUGCCGCCGGGCGCCAUGCCUGCAGGUCGACUCUAGAAAACAUG”, in the assay with PUM1 PUF domain R3-RPA, the binding signal is 3.99 log2 enrichment (interaction score).
In the case of “GGCUAGAACUAGUGGAUCCCCCGGCGCCCGGCGGCUCGAGCCCGGGUAAGUGUAUAUAGUCUGCAUGCCGCCGGGCGCCAUGCCUGCAGGUCGACUCUAGAAAACAUG”, the binding signal in the assay with PUM1 PUF domain R4-CCG is 1.84 log2 enrichment (interaction score).
Turning to “GGCUAGAACUAGUGGAUCCCCCGGCGCCCGGCGGCUCGAGCCCGGGUAAGUGUAAAUAGUCUGCAUGCCGCCGGGCGCCAUGCCUGCAGGUCGACUCUAGAAAACAUG”, the binding signal with PUM1 PUF domain R4-LGC was 4 log2 enrichment (interaction score); with PUM1 PUF domain R4-CCG, 2.6 log2 enrichment (interaction score); with PUM1 PUF domain R6-IWS, 2.75 log2 enrichment (interaction score); in the assay with PUM1 PUF domain R6-QWG it was 5.49 log2 enrichment (interaction score); in the assay with PUM1 PUF domain R6-TYR, 5.51 log2 enrichment (interaction score); with PUM1 PUF domain R3-RPA, 0.97 log2 enrichment (interaction score).
Regarding “GGCUAGAACUAGUGGAUCCCCCGGCGCCCGGCGGCUCGAGCCCGGGUAAGUGUAAGUAGUCUGCAUGCCGCCGGGCGCCAUGCCUGCAGGUCGACUCUAGAAAACAUG”, the binding signal with PUM1 PUF domain R3-TSE was 4.66 log2 enrichment (interaction score).
Consider “GGCUAGAACUAGUGGAUCCCCCGGCGCCCGGCGGCUCGAGCCCGGGUAAGUGUAAAUCGUCUGCAUGCCGCCGGGCGCCAUGCCUGCAGGUCGACUCUAGAAAACAUG”, for which the binding signal with PUM1 PUF domain R1-FAR was 0.5 log2 enrichment (interaction score); with PUM1 PUF domain R1-GMR it was 3.57 log2 enrichment (interaction score); in the assay with PUM1 PUF domain R1-KKR, 6.78 log2 enrichment (interaction score).
In the case of “GGCUAGAACUAGUGGAUCCCCCGGCGCCCGGCGGCUCGAGCCCGGGUAAGCGUAAAUAGUCUGCAUGCCGCCGGGCGCCAUGCCUGCAGGUCGACUCUAGAAAACAUG”, the binding signal in the assay with PUM1 PUF domain R8-SFQ was 2.84 log2 enrichment (interaction score).
In the case of “GGCUAGAACUAGUGGAUCCCCCGGCGCCCGGCGGCUCGAGCCCGGGUAAGUGUAAAAAGUCUGCAUGCCGCCGGGCGCCAUGCCUGCAGGUCGACUCUAGAAAACAUG”, the binding signal in the assay with PUM1 PUF domain R2-EHL was 3.07 log2 enrichment (interaction score).
Regarding “GGCUAGAACUAGUGGAUCCCCCGGCGCCCGGCGGCUCGAGCCCGGGUAAGUGUAAAGAGUCUGCAUGCCGCCGGGCGCCAUGCCUGCAGGUCGACUCUAGAAAACAUG”, the binding signal with PUM1 PUF domain R2-RVN was 3.32 log2 enrichment (interaction score).
